Records with an inconclusive call do not appear. Some structures have more than one record in an assay (separate samples or runs), and their calls can disagree. Active and inactive are the calls of the source. Calls follow the shape of the dose curve; as a rule, active = well fitted curve in the direction sought with a large enough effect; inconclusive = small, poorly fitted or top-dose-only effect, or another doubt; inactive = no such curve, though single readings can be large; an effect the other way counts as inactive or inconclusive.

Consider 24 compounds from PubChem BioAssay (NCATS).

For one assay, the system named is HEK293T. Kind of assay: qHTS assay to identify novel small-molecules to repurpose for Merkel cell carcinoma treatment (AID 1296009). Also: nearly all actives have a fitted effect of over 60% in size. Also: potency is read from the fitted curve at half-maximal effect. Particulars: MCC and control cell lines, CellTiter-Glo viability, 72 h; at 44.8 µM (top of the series). The gist of the method:
(§1)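 CellTiter-Glo luminescence after 72 hr compound exposure at 37 degree celsius gave cell viability. Libraries NPC and MIPE were run as 8- and 11-point dose responses; RLUs normalized to DMSO (negative) and no-cell (cytotoxicity) controls.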
Background: qHTS replaces the single test concentration by a dilution series.

In another assay the test system is MCC-13. The description is as above. The following applies: MCC and control cell lines, CellTiter-Glo viability, 72 h; series mostly up to 46 µM. The essentials: as §1
The test system of a further assay is MCC-26. The description is as above. Particulars: MCC and control cell lines, CellTiter-Glo viability, 72 h; series mostly up to 46 µM. The essentials:
as §1
A general note: Cellular ATP, detected with luciferase, serves as a proxy for viable cell number.

In the next assay the test system is MKL-1. The assay is described as above. Particulars: MCC and control cell lines, CellTiter-Glo viability, 72 h; series mostly up to 46 µM. The essentials:
as §1

For another assay, the system named is MKL-2. The assay is described as above. The following applies: MCC and control cell lines, CellTiter-Glo viability, 72 h; series mostly up to 46 µM. The essentials:
as §1

For another assay, the system named is UISO. The assay is described as above. Particulars: MCC and control cell lines, CellTiter-Glo viability, 72 h; series mostly up to 46 µM. The essentials: as §1
A further assay has as its system WaGa. The assay is described as above. Particulars: MCC and control cell lines, CellTiter-Glo viability, 72 h; series mostly up to 46 µM. The gist of the method: as §1
Another assay has as its system C33A. Kind of assay: Primary qHTS to identify gynecologic anti-cancer compounds using libraries of approved drugs and bioactive compounds (AID 1345084). Also: nearly all actives have a fitted effect of over 55% in size. The following applies: Gynecologic cancer cell panel viability, ATPlite luminescence, 48 h; series mostly up to 57.5 µM. The gist of the method:
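Five-point cytotoxicity, 48 h drug exposure at 37 C, 5% CO2, on cells seeded 16 h beforehand. ATP content read by ATPlite luminescence.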

The test system of a further assay is NIH3T3. Kind of assay: qHTS assay to identify novel small-molecules to repurpose for Merkel cell carcinoma treatment (AID 1296009). Also: nearly all actives have a fitted effect of over 60% in size. Also: potency is read from the fitted curve at half-maximal effect. Particulars: MCC and control cell lines, CellTiter-Glo viability, 72 h; at 44.8 µM (top of the series) unless noted. The gist of the method:
as §1

A further assay concerns HACAT. Described as above. Particulars: MCC and control cell lines, CellTiter-Glo viability, 72 h; at 44.8 µM (top of the series) unless noted. The essentials:
as §1
% is scaled to controls: 0 for no effect and ±100 for the full control effect.

Take `CC(C)NCC(O)c1ccccc1Cl` (configuration not stated): the outcome in the assay on HEK293T was inactive. Also, the Potency result with MCC-13, in the assay with MCC-26, with MKL-1, in the assay with MKL-2, with UISO and in the assay on WaGa was “inactive” each time. Also, in the assay on C33A, the Potency entry is “inactive”.

Consider `CC(C)(C)NCC(O)c1cc(Cl)c(N)c(Cl)c1` (configuration not stated), for which the Potency entry with MCC-13, in the assay on MCC-26, with MKL-1, with MKL-2, with UISO and in the assay with WaGa was “inactive” each time. In the assay with C33A, the Potency entry is “inactive”. Besides, the compound was classed as inactive in the assay with NIH3T3.

Take `Oc1ccccc1-c1ccccc1`: the compound was classed as inactive in the assay on HEK293T and with NIH3T3. Further, the Potency result in the assay with MCC-13, in the assay on MCC-26, in the assay with MKL-1, with MKL-2, with UISO and with WaGa was “inactive” in each case. Besides, in the assay on C33A, the Potency result is “inactive”.

`Cn1c(CCCC(=O)O)nc2cc(N(CCCl)CCCl)ccc21`: the outcome in the assay on HEK293T was inactive. Moreover, the Potency entry in the assay on MCC-13, in the assay with MCC-26, in the assay with MKL-1, with UISO and in the assay on C33A was “inactive” throughout. The Potency in the assay on WaGa was 18.8 µM (active) and inactive.

In the case of `CCCC(C)(COC(N)=O)COC(=O)NC(C)C` (configuration not stated), the outcome with HEK293T and in the assay on NIH3T3 was inactive. The Potency result in the assay on MCC-13, in the assay on MCC-26, in the assay on MKL-1, in the assay with MKL-2, in the assay on UISO and with WaGa was “inactive” throughout. Also, the Potency result in the assay on C33A is “inactive”.

For `C#CCN(C)[C@H](C)Cc1ccccc1`, the outcome in the assay with HEK293T and with NIH3T3 was inactive. Besides, the Potency entry in the assay with MCC-13, in the assay with MCC-26, in the assay on MKL-1, with MKL-2, in the assay with UISO and in the assay with WaGa was “inactive” each time. For the same compound, the Potency entry in the assay on C33A was “inactive”.

`CCN(CC)CCOC(=O)C(O)(c1ccccc1)c1ccccc1`: the Potency entry with MCC-13, in the assay with MCC-26, with MKL-1, in the assay with MKL-2, in the assay with UISO and in the assay on WaGa was “inactive” throughout. Moreover, the Potency entry in the assay on C33A was “inactive”. Besides, in the assay with NIH3T3, the outcome was inactive.

Consider `COC[C@@H](NC(C)=O)C(=O)NCc1ccccc1`, for which the outcome in the assay with HACAT was inactive. The Potency result in the assay with MCC-13, in the assay on MCC-26, in the assay on MKL-1, in the assay with MKL-2, with UISO and with WaGa was “inactive” in each case. Also, the Potency entry with C33A was “inactive”.

As to `CCN(CC)CCN1C(=O)CN=C(c2ccccc2F)c2cc(Cl)ccc21`, the Potency result in the assay with MCC-13, in the assay on MCC-26, in the assay with MKL-1, in the assay on MKL-2, in the assay with UISO and with WaGa was “inactive” in each case. Besides, the Potency result in the assay with C33A was “inactive”. Also, the outcome in the assay on NIH3T3 was inactive.

With `CCCN1CCC[C@@H]2Cc3nc(N)ncc3C[C@H]21`, in the assay with HACAT, the compound was called inactive. Further, the Potency entry in the assay with MCC-13, with MKL-2, in the assay with WaGa and in the assay on C33A was “inactive” throughout. The Potency with UISO was 29.9 µM (active).

Turning to `Nc1ccncc1`, the compound was called inactive with HACAT. Moreover, the Potency result in the assay with MCC-13, in the assay on MCC-26, in the assay with MKL-1, with MKL-2, with UISO and in the assay with WaGa was “inactive” in each case. Besides, in the assay on C33A, the Potency entry is “inactive”.

Turning to `CC(C)=CC1C(C(=O)OCc2cccc(Oc3ccccc3)c2)C1(C)C` (configuration not stated), the compound was called inactive with HEK293T and with NIH3T3. Besides, the Potency entry with MCC-13, with MCC-26, in the assay with MKL-1, in the assay with MKL-2, with UISO and in the assay with WaGa was “inactive” in each case. For the same compound, the Potency entry in the assay on C33A was “inactive”.

Regarding `CC(O)(CS(=O)(=O)c1ccc(F)cc1)C(=O)Nc1ccc(C#N)c(C(F)(F)F)c1` (configuration not stated), the result in the assay on HACAT and in the assay with NIH3T3 was inactive. The Potency in the assay with MKL-2 was 4.18 µM (active); in the assay on WaGa, 8.33 µM (active). Besides, the Potency entry in the assay with C33A is “inactive”.

As to `CC[N+]1(C)CCCC(OC(=O)C(O)(c2ccccc2)c2ccccc2)C1` (configuration not stated), the Potency entry with MCC-13, in the assay with MCC-26, in the assay on MKL-1, in the assay on MKL-2, with UISO and with WaGa was “inactive” each time. Also, the Potency entry in the assay with C33A was “inactive”. In addition, the result in the assay with NIH3T3 was inactive.

As for `CCCN1CCC[C@@H]2Cc3[nH]ncc3C[C@H]21`, the Potency entry in the assay with MCC-13, with MCC-26, in the assay on MKL-1, with MKL-2, in the assay on UISO and in the assay on WaGa was “inactive” in each case. In addition, the Potency entry with C33A was “inactive”. Besides, in the assay on NIH3T3, the outcome was inactive.

For the compound `CCN(CC)C(=O)N[C@@H]1C=C2c3cccc4[nH]cc(c34)C[C@@H]2N(C)C1`, the Potency entry in the assay with MCC-13, in the assay on MCC-26, in the assay on MKL-1, in the assay with MKL-2, in the assay on UISO and with WaGa was “inactive” in each case. Moreover, the Potency result in the assay on C33A is “inactive”. Moreover, the call in the assay with NIH3T3 was inactive.

In the case of `CC(CCc1ccccc1)NC(C)C(O)c1ccc(O)cc1` (configuration not stated), in the assay with HACAT, the result was inactive. For the same compound, the Potency result in the assay with MCC-13, with MCC-26, with MKL-1, in the assay on MKL-2, in the assay on UISO and with WaGa was “inactive” in each case. Also, in the assay with C33A, the Potency entry was “inactive”.

Consider `COC[C@H]1OC(=O)c2coc3c2[C@@]1(C)C1=C(C3=O)C2CCC(=O)[C@@]2(C)C[C@H]1OC(C)=O` (some centres not stated), for which the result in the assay with HACAT was inactive. The Potency result in the assay on MCC-13, in the assay on MCC-26, in the assay with UISO and with C33A was “inactive” each time. In addition, the figures for the Potency in the assay with MKL-1, with MKL-2 and in the assay with WaGa were 11.8 µM (active), 7.43 µM (active) and 8.33 µM (active), respectively.

As for `CCC(=O)C(CC(C)N(C)C)(c1ccccc1)c1ccccc1` (configuration not stated), the outcome with HACAT is “inactive [at 92 µM]”. The Potency result in the assay on MCC-13, in the assay on MCC-26 and in the assay with C33A was “inactive” each time.

Turning to `NCC(CC(=O)O)c1ccc(Cl)cc1` (configuration not stated), the outcome in the assay with HACAT was “inactive [at 0.588 µM]”. Further, the activity change, negative = cytotoxicity was -6.05% [at 0.597 µM] (inactive) in the assay with MCC-13; -16.1% [at 0.597 µM] (inactive) in the assay with MCC-26; -6.57% [at 0.597 µM] (inactive) with MKL-1; -11.6% [at 0.597 µM] (inactive) with MKL-2; -4.03% [at 0.597 µM] (inactive) with UISO; -6.81% [at 0.597 µM] (inactive) with WaGa. In the assay on C33A, the activity change, negative = cytotoxicity is 1.19% [at 0.462 µM] (inactive).

In the case of `OCCOc1ccccc1`, in the assay with HACAT, the call was inactive. In addition, the Potency result with MCC-13, in the assay on MCC-26, in the assay with MKL-1, with MKL-2, with UISO and with WaGa was “inactive” throughout. Moreover, in the assay with C33A, the Potency entry is “inactive”.

In the case of `O=[N+]([O-])c1cc([As](=O)(O)O)ccc1O`, the call with HEK293T and with NIH3T3 was inactive. The Potency result in the assay on MCC-13, in the assay on MCC-26, with MKL-1, in the assay on UISO, in the assay with WaGa and with C33A was “inactive” in each case.

With `CC(C)=CCOc1c2occc2cc2ccc(=O)oc12`, in the assay on HACAT, the call was inactive. In addition, the Potency entry with MCC-13, in the assay on MCC-26, in the assay on MKL-1, in the assay on MKL-2, with UISO and in the assay with WaGa was “inactive” throughout. Also, in the assay with C33A, the Potency entry is “inactive”.

Regarding `C[C@]12C/C(=C/O)C(=O)C[C@@H]1CC[C@@H]1[C@@H]2CC[C@@]2(C)[C@H]1CC[C@]2(C)O`, in the assay with HACAT, the result was inactive. The Potency result in the assay on MCC-13, in the assay with MCC-26 and with C33A was “inactive” each time.
